This excerpt belongs to a sample that is enriched for hits.
IDE exosite inh: exo-site inhibitors of human insulin-degrading enzyme; P14735; purified IDE, FL-6b probe fluorescence polarization; active compounds read low; z-score at 20 µM; 17,000 compounds, 6.3% hits;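 active means z-score of -3 or lower, meaning strong loss of probe binding signal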;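 further: His-tagged human IDE residues 42-1019 made in E. coli with 30 nM FL-6b probe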
Target sequence (P14735 42-1019 limits assumed): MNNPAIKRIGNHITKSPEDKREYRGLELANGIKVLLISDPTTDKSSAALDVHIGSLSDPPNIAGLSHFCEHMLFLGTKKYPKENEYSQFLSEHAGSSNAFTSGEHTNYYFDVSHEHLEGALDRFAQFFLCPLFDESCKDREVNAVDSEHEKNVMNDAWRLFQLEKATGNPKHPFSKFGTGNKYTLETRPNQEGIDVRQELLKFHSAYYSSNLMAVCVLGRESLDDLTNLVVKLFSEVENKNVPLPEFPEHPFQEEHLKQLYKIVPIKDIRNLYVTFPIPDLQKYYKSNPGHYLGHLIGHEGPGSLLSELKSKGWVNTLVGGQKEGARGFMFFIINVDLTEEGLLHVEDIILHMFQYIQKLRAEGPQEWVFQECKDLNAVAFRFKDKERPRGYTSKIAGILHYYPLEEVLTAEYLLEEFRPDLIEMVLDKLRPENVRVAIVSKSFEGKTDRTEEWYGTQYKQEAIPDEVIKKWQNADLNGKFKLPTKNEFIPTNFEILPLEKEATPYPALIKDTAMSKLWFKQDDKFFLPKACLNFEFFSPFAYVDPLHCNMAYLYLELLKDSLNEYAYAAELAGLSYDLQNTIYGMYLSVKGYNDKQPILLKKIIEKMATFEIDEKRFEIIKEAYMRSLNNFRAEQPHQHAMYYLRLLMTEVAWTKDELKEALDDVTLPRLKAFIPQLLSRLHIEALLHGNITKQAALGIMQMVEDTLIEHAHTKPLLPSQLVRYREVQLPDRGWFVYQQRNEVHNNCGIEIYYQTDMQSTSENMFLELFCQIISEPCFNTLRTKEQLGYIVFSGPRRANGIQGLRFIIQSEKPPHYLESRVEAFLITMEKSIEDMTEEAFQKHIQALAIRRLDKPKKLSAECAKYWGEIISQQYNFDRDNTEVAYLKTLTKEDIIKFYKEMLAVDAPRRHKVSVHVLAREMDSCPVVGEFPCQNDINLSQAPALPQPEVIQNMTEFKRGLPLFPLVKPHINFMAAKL
* hit, by the source's call; ! = not confirmed by another sample.

SMILES	IDE exosite inh
CN(C)C(=O)c1cccc(-c2ccc([C@H]3[C@H]4CN(C(=O)C5CCCCC5)CC(=O)N4[C@H]3CO)cc2)c1	2.2
CN(C)C(=O)c1cccc(-c2ccc([C@@H]3[C@@H](CO)N(C(=O)C4CCC4)[C@H]3C#N)cc2)c1	1.7
CS(=O)(=O)N1CCCCN2[C@H](C1)[C@H](c1ccc(Br)cc1)[C@@H]2CO	-0.69
O=C(Cc1ccccc1)N1CC(=O)N2[C@H](C1)[C@@H](c1ccc(Br)cc1)[C@@H]2CO	-5.1*
CN(C)C(=O)c1cccc(-c2ccc([C@H]3[C@@H](CO)N4C(=O)CN(C(=O)C5CCC5)C[C@@H]34)cc2)c1	1.5
Cc1cccc(-c2ccc([C@@H]3[C@@H]4CN(C(=O)CN(C)C)C[C@H]3N4)cc2)c1	0.22
CCCC(=O)Nc1ccc2c(c1)C(=O)N(C)C[C@@H](OC)[C@@H](C)CN(C(=O)c1ccccn1)[C@H](C)CO2	0.4
COc1ccc(-c2ccc([C@H]3[C@@H](CO)N4CCCCN(CC5CCOCC5)C[C@H]34)cc2)cc1	-0.35
CCCNC(=O)N1[C@H](C#N)[C@H](c2ccccc2)[C@H]1CO	2.2
O=C(c1ccccc1)N1CC(=O)N2[C@H](C1)[C@H](c1ccc(C#Cc3ccccc3)cc1)[C@@H]2CO	-4.3*
CCC(=O)N(CC)C[C@@H]1[C@@H](c2ccccc2)[C@H](CO)N1C(=O)C1CCC1	-0.12
C/C=C/c1ccc([C@H]2[C@@H](CNC(=O)c3ccccn3)N(C(C)=O)[C@H]2CO)cc1	0.87
COc1cccc(S(=O)(=O)N2CCCCN3[C@@H](CO)[C@@H](c4ccc(-c5cncnc5)cc4)[C@@H]3C2)c1	-0.24
COc1ccccc1-c1ccc([C@H]2[C@H]3CN(C(=O)c4cccnc4)CCCCN3[C@H]2CO)cc1	0.57
CN(C)CC#Cc1ccc([C@H]2[C@@H](CO)N3C(=O)CN(C(=O)Cc4cccnc4)C[C@@H]23)cc1	-0.27
OC[C@H]1[C@@H](c2ccc(-c3ccccc3)cc2)[C@@H]2CN(Cc3cncnc3)CCCCN12	-1.1
Cc1cccc(-c2ccc([C@H]3[C@@H](CO)N4CCCCN(C(=O)c5ccncc5)C[C@H]34)cc2)c1	-18*
N#C[C@H]1[C@@H](c2ccccc2-c2ccccc2F)[C@@H](CO)N1C(=O)c1cccc(F)c1	1.2
O=C(C1CCC1)N1CC(=O)N2[C@H](CO)[C@H](c3ccc(-c4ccccc4F)cc3)[C@@H]2C1	-3.2*
CC(C)C#Cc1ccc([C@@H]2[C@@H](CO)N3CCCCN(C(=O)Nc4ccccc4)C[C@H]23)cc1	3.2
COc1cccc(-c2ccc([C@H]3[C@@H](CO)N4CCCCN(S(=O)(=O)c5cccs5)C[C@@H]34)cc2)c1	2
O=C1CN(S(=O)(=O)Cc2ccccc2)C[C@H]2[C@@H](c3ccc(C#Cc4ccc(F)cc4)cc3)[C@@H](CO)N12	-1.4
O=C(c1cccnc1)N1CC(=O)N2[C@H](CO)[C@@H](c3ccc(-c4cccnc4)cc3)[C@@H]2C1	-1.9
O=C(c1ccncc1)N1CC(=O)N2[C@H](CO)[C@@H](c3ccc(-c4cccnc4)cc3)[C@@H]2C1	0.55
Cc1ccc(-c2ccc([C@@H]3[C@@H](CO)N4CCCCN(C(=O)c5ccncc5)C[C@H]34)cc2)cc1	2.8
SMILES	IDE exosite inh
O=C(c1ccncc1)N1CC(=O)N2[C@@H](CO)[C@H](c3ccc(/C=C/c4ccccc4)cc3)[C@@H]2C1	-16*
CCCNC(=O)N1C[C@H]2[C@@H](c3ccccc31)[C@@H](CO)N2C(=O)Nc1ccccc1F	-0.093
O=S(=O)(Cc1ccccc1)N1[C@@H]2CNC[C@H]1C2c1ccc(-c2ccccc2)cc1 (stereo not given in full)	-0.66
Cc1cccc(-c2ccc([C@H]3[C@@H](CO)N4CCCCN(CCC(F)(F)F)C[C@H]34)cc2)c1	-3.6*
O=C(C[C@@H]1C[C@H]2c3cc(NC(=O)Nc4ccccc4F)ccc3O[C@H]2[C@@H](CO)O1)NCc1ccccn1	-0.42
CCS(=O)(=O)N1CC(=O)N2[C@@H](CO)[C@H](c3ccc(-c4ccccc4F)cc3)[C@@H]2C1	2.2
O=C(C1CC1)N1CC(=O)N2[C@H](CO)[C@H](c3ccc(C#Cc4cccc(F)c4)cc3)[C@@H]2C1	-4.2*
NCC[C@H]1CC[C@@H](NC(=O)NC2CCCCC2)[C@H](CO)O1	-0.77
O=C(C1CC1)N1CC(=O)N2[C@H](C1)[C@@H](c1ccc(C#Cc3cccc(F)c3)cc1)[C@@H]2CO	-2.9
CO[C@H]1CN(C)C(=O)c2cc(NC(C)=O)ccc2OC[C@H](C)N(C(=O)Cc2ccccn2)C[C@@H]1C	-0.29
CN1CCN(C(=O)C[C@@H]2C[C@@H]3c4cc(NS(C)(=O)=O)ccc4O[C@@H]3[C@H](CO)O2)CC1	-1.1
CN(C)CC#Cc1ccc([C@@H]2[C@@H](CO)N3C(=O)CN(C(=O)c4ccccc4)C[C@H]23)cc1	3
CCS(=O)(=O)N1CCCCN2[C@H](CO)[C@@H](c3ccc(-c4ccccc4F)cc3)[C@H]2C1	1.9
COc1cccc(C#Cc2ccc([C@H]3[C@@H](CO)N4C(=O)CN(C(C)=O)C[C@@H]34)cc2)c1	-5.1*
Cc1cccc(-c2ccc([C@@H]3[C@@H](CO)N4CCCCN(S(=O)(=O)c5ccccc5C)C[C@H]34)cc2)c1	2.1
CCCC#Cc1ccc([C@H]2[C@@H](CO)N3CCCCN(Cc4ccncc4)C[C@@H]23)cc1	0.17
Cc1ccccc1-c1ccc(C2[C@@H]3CN(S(=O)(=O)c4ccccc4)C[C@H]2N3)cc1 (stereo not given in full)	-10*
OC[C@@H]1[C@@H](c2ccc(-c3ccccc3)cc2)[C@@H]2CN(CCC(F)(F)F)CCCCN12	0.77
O=C(Nc1cccc(F)c1)N1CCCCN2[C@H](CO)[C@H](c3ccc(-c4ccccc4F)cc3)[C@H]2C1	1.7
COc1cccc(-c2ccc3c(c2)[C@@H]2[C@@H](CCN2S(=O)(=O)c2cn(C)cn2)[C@@H](CO)N3)c1	0.95
Cc1cccc(-c2ccc([C@@H]3[C@H](CO)N4CCCCN(C(=O)c5cccnc5)C[C@@H]34)cc2)c1	-1.4
O=C(C1CCOCC1)N1CC(=O)N2[C@@H](CO)[C@@H](c3ccc(C#CCc4ccccc4)cc3)[C@@H]2C1	-1.1
Cn1cnc(S(=O)(=O)N2CCCCN3[C@@H](CO)[C@@H](c4ccc(-c5ccc(F)cc5)cc4)[C@@H]3C2)c1	-2.1
Cc1cccc(-c2ccc([C@H]3[C@H]4CN(C(=O)c5cnccn5)CC(=O)N4[C@H]3CO)cc2)c1	-5.4*
O=C(Nc1cccc(F)c1)N1CC(=O)N2[C@H](C1)[C@H](c1ccc(-c3cccc(F)c3)cc1)[C@@H]2CO	-0.47
SMILES	IDE exosite inh
COCC#Cc1ccc([C@H]2[C@@H](CO)N3CCCCN(S(=O)(=O)c4ccccc4C)C[C@@H]23)cc1	4.1
C[C@@H]1CN([C@H](C)CO)S(=O)(=O)c2ccc(C#CC3(O)CCCC3)cc2O[C@H]1CN(C)C(=O)Nc1cccc(F)c1	0.038
O=C(Cc1ccccc1)N1CC(=O)N2[C@@H](CO)[C@H](c3ccc(-c4cccc(F)c4)cc3)[C@@H]2C1	-2.4
CCCNC(=O)N1CCC2(CC1)CN(C(=O)COC)[C@H](CO)c1[nH]c3cc(OC)ccc3c12	-0.62
O=C(C[C@@H]1C=C[C@@H](NC(=O)c2cnccn2)[C@@H](CO)O1)NCc1ccccc1F	-0.054
COc1cccc(-c2ccc(C3[C@H]4CNC[C@@H]3N4C(=O)NC3CCCCC3)cc2)c1 (stereo not given in full)	-3.8*!
